Source: PubChem BioAssay (National Center for Advancing Translational Sciences (NCATS))
A selection: hits, their analogues and other compounds. The true share with any hit is near 7.4%.
FLuc modulator – firefly luciferase modulation, counter-screen for miR-21 project | P08659 | Potency, µM (top dose mostly 57.5 µM), for the others: at the highest dose activity change, negative = inhibition, usual class: inhibitors | purified FLuc, Km substrates, luminescence inhibition | actives 6.9% (n = 360,000);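 also: plate controls were vehicle for no effect and reference inhibitor for full effect; nearly all actives have a fitted effect of over 55% in size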
Target sequence (P08659 whole entry, looked up): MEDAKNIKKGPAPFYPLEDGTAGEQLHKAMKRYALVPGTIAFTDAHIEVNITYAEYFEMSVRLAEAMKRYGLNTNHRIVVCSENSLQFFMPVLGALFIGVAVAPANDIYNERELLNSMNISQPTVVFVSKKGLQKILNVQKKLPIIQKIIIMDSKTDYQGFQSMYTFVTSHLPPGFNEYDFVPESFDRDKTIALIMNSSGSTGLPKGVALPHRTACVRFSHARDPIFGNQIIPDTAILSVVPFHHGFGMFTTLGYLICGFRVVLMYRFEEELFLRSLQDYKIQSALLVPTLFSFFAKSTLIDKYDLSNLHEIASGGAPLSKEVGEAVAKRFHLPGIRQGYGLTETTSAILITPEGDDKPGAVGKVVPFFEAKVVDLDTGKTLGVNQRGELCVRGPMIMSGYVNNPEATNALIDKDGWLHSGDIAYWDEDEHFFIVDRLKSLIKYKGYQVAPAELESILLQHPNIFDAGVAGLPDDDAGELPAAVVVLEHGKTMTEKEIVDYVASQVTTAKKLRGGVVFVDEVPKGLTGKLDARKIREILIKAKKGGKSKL
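Purified P. pyralis luciferase (10nM final) with 10uM D-luciferin and 10uM ATP (Km levels) in 50mM Tris acetate pH 7.5, 10mM Mg acetate, 0.01% Tween-20, 0.05% BSA; qHTS 6-point titration, ~60 µM downward; luminescence read.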
ELG1 genotox – inducers of genotoxicity in HEK293T ELG1-luciferase cells | HEK293T ELG1-luciferase reporter, luminescence, 16 h | Potency, µM (highest dose often 46 µM), for the others: at the top dose activity change, positive = activation, usual class: activators | actives 1.3% (n = 330,000) | AID 504466; also: % of control where 0% means no effect; nearly all actives have a fitted effect of over 60% in size
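Reporter readout depends on ELG1 protein level, which increases with genetic stress. After 16 hr compound exposure at 37 °C, luciferase activity was quantified using ONE-Glo.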
Rab9 prom act – Rab9 promoter activation. Huh7 Rab9 promoter-luciferase reporter, luminescence, 24 h. Potency, µM (doses to about 9.22 µM), for the others: top-dose activation, negative = inhibition, hits mostly activators. actives 2.8% (n = 320,000); also: % of control where 0% means no effect; nearly all actives have a fitted effect of over 60% in size
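Measured in stably transfected Huh7 cells bearing a Rab9 promoter–luciferase construct: 24 h compound treatment at 37 °C, followed by luminescence detection.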
SMN2 splice enh – SMN2 splice variant enhancement. HEK293 SMN2-luciferase splicing reporter, luminescence, 30-36 h. Potency, µM (doses to about 46.1 µM), for the others: top-dose activity change, positive = activation, actives largely listed as activators. actives 2.8% (n = 210,000); also: % of control where 0% means no effect; nearly all actives have a fitted effect of over 55% in size
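qHTS luciferase splicing reporter: luminescence rises when SMN2 exon 7 is included in transfected HEK293 cells. Compound exposure lasted 30-36 h at 37C, with 4.5 mM final sodium butyrate as control, followed by a ONE-Glo read.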
NPC1 promoter act – NPC1 promoter activation; Huh7 NPC1 promoter luciferase reporter, 24 h; Potency, µM (titrated, usually from 9.22 µM), inactives show at the top dose activation, hits mostly activators; actives 2.4% (n = 320,000); also: % of control where 0% means no effect; nearly all actives have a fitted effect of over 60% in size
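Huh7 cells stably carrying NPC1 promoter–luciferase, plated in Opti-MEM with 10% FBS for 2 h, were exposed to compound in DMSO for 24 h at 37 °C; luciferase reagent was added for 10 min and luminescence read.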
* = called active by the depositor; ? = inconclusive; / = no result given; [ ] = dose if it differs, or a comment. Calls follow the shape of the dose curve; as a rule, active = well fitted curve in the direction sought with a large enough effect; inconclusive = small, poorly fitted or top-dose-only effect, or another doubt; inactive = no such curve, though single readings can be large; an effect the other way counts as inactive or inconclusive. Potency is read from the fitted curve at half-maximal effect.

SMILES	FLuc modulator	ELG1 genotox	Rab9 prom act	SMN2 splice enh	NPC1 promoter act
CC(=O)c1sc(N/N=C2\CC3CC2C(C)C3(C)C)nc1C (stereo not given)	13µM*	?	?	/	?
CCCCn1nc(NC(=O)CCC)c2cc3cc(OC)ccc3nc21	-2%	7%	4%	/	20%
CCC/C=C(\CCC)C(NS(=O)(=O)c1ccc(-c2ccccc2)cc1)c1ccc(C(=O)OC)cc1 (stereo not given)	/	/	/	-5%	/
O=C1c2cccc3cccc(c23)C(=O)N1Cc1ccco1	-1%	1%	-6%	0%	0%
NCCCCC(NC(CCc1ccccc1)C(=O)O)C(=O)N1CCCC1C(=O)O (stereo not given)	/	/	/	-5%	/
O=C(COC(=O)c1cc2ccccc2oc1=O)Nc1ccc(F)cc1F	7.6µM*	?	2.5µM*	/	2.2µM*
O=C(O)COc1ccc(OCCNC[C@H](O)COc2ccccc2)cc1	/	/	/	2%	/
CC#CCN1c2ccccc2[C@]23C[C@@H](C(=O)OC)N(S(=O)(=O)c4ccc(Br)cc4)C2=NC(C(=O)OC)=C(C(=O)OC)[C@H]13	/	/	/	-3%[9.22 µM]	/
CCOc1ccccc1CNC(=O)CCn1ccc2cc(S(=O)(=O)N3CCC(C)CC3)ccc21	-2%	/	/	/	/
Cc1cccc(/C(N)=N/OC(=O)c2ccc(F)cc2)c1	0.27µM*	?	1.6µM*	?	1µM*
CCCN1C(=O)C2(c3ccccc31)c1c(oc3ccc(F)cc3c1=O)C(=O)N2CCCOC(C)C (stereo not given)	-6%	/	/	-7%	/
CCN(CC)c1ccc(C(=O)Nc2ccccc2)cc1[N+](=O)[O-]	12µM*	0%	?	11µM*	?
CCOC(=O)c1ccc(CSc2nnc(N)s2)cc1	17µM*	23µM*	?	?	?
Oc1csc(Cc2nc(-c3ccc(-c4ccccc4)cc3)cs2)n1	?	11%	?	4%	?
O=C(Nc1cccc2cccnc12)c1ccc(F)cc1	15µM*	/	/	/	/
Cc1ccc(-c2nnc(NC3CCCC3)s2)cc1	3µM*	?	0.5µM*	/	0.63µM*
COc1ccc(Cn2c(=O)c3oc4ccccc4c3n(CC(=O)Nc3cc(C)cc(C)c3)c2=O)cc1	-7%	/	/	/	/
O=c1[nH][nH]c(=S)c(=O)[nH]1	/	/	/	1%[9.22 µM]	/
O=C(NC1CCCCC1)c1cc(-c2cccs2)on1	?	?	2µM*	/	3.2µM*
CCOC(=O)C1CCN(S(=O)(=O)c2cc3c4c(c2)CC(=O)N4CCC3)CC1	-3%	/	/	/	/
Cc1ccc(/C=C2/SC(=O)NC2=S)o1	27µM*	0%	-1%	-4%	-2%
O=C(CN1C(=O)NC2(CCCCCC2)C1=O)c1ccc(F)cc1	-3%	16%	1%	/	0%
CCC(=O)Nc1cccc(C(=O)Nc2nccs2)c1	?	1%	11%	/	11%
COc1ccc(CC(=O)Nc2cccc(-c3nnc(-c4ccc(C)cc4)o3)c2)cc1OC	3µM*	-18%	-5%	-132%	-2%
O=C(Nc1ccccc1O)c1ccccc1O	9.5µM*	-12%	20%	-3%	?
SMILES	FLuc modulator	ELG1 genotox	Rab9 prom act	SMN2 splice enh	NPC1 promoter act
Cc1ccc2c(COC(=O)c3n[nH]c4ccccc34)cc(=O)oc2c1	5.4µM*	4.6µM*	12%	/	?
C/C(=N\NC(=O)c1ccccc1F)c1ccc(C#N)cc1	?	?	4µM*	?	?
C[C@]12CC[C@H]3c4ccc(O)cc4CC[C@@H]3[C@H]1C/C(=N/O)[C@H]2O	/	/	/	-19%[9.22 µM]	/
Cc1ccc(NC(=S)NNC(=O)c2ccco2)cc1	?	1%	?	11µM*	-1%
O=C(CNC(=O)c1ccccc1)OCc1nc2ccccc2s1	9.5µM*	?	7%	/	8%
NS(=O)(=O)c1ccc2nc(NC(=O)Nc3ccccc3F)sc2c1	1.3µM*	3.3µM*	0.4µM*	/	0.5µM*
COc1cccc(-c2nnc(-c3ccc(C)o3)o2)c1	1.7µM*	?	0.71µM*	2.8µM*	1.1µM*
N#CCCn1c(=O)c(-c2cc(F)cc(F)c2)nc2cnc(OCc3ccccc3)nc21	/	/	/	-19%	/
COc1ccccc1N1CCN(C(=O)c2ccc3[nH]c4c(c3c2)CC(C)CC4)CC1 (stereo not given)	19µM*	-8%	1%	6%	-3%
CCCCCCOC(=O)c1ccc(OC(=O)c2cccnc2)cc1	?	18µM*	3%	14%	1%
COCCn1c(-c2ccccc2)nc2oc3ccccc3c(=O)c2c1=O	3%	-1%	4%	-2%	-4%
COc1ccc(-c2cc(C(=O)Nc3ccc(C)cc3)no2)cc1	0%	/	/	-18%	/
CCCN1C(=O)C2(c3ccccc31)c1c(oc3ccccc3c1=O)C(=O)N2CCO (stereo not given)	-5%	/	/	-1%	/
CC(=O)Nc1ccc2c(c1)ncn2-c1ccc(C)cc1	5.4µM*	9.2µM*	1.8µM*	8.9µM*	1.1µM*
O=C(c1cccc(OCc2ccccc2)c1)N1CCOCC1	-8%	8%	3%	17%	6%
O=C(Nc1cccc(F)c1)N1CCC2(CC1)CCN(C(=O)c1ccco1)CC2	/	/	/	-15%	/
CCOC(=O)N1CCC(NC(=O)c2ccc3c(Cl)c4c(nc3c2)CCCC4)CC1	-2%	-4%	-4%	-22%	-3%
